Only some compounds are listed: those with a hit (about 4.6% of all), similar ones and a draw of the others.
USP7 inh: blocks human USP7 ubiquitin-rhodamine cleavage | purified USP7, Ub-rhodamine cleavage fluorescence | inhibition, % at 20 µM | 47,000 tested, 0.3% active
UCHL1 inh: human UCHL1 deubiquitinase inhibition | purified UCHL1, Ub-rhodamine cleavage fluorescence | inhibition, % at 20 µM | P09936 | 47,000 tested, 0.2% active
USP8 inh: inhibitors of human USP8 deubiquitinase; 47,000 tested, 4.2% active; purified USP8, Ub-rhodamine cleavage fluorescence, 30 min; AID 1645853; inhibition, % at 20 µM; P40818
USP10 inh: inhibitors of human USP10 deubiquitinase. inhibition, % at 20 µM. purified USP10, Ub-rhodamine fluorescence, 60 min. 47,000 tested, 1.1% active. Q14694
Target sequence (Q14694 whole entry, looked up): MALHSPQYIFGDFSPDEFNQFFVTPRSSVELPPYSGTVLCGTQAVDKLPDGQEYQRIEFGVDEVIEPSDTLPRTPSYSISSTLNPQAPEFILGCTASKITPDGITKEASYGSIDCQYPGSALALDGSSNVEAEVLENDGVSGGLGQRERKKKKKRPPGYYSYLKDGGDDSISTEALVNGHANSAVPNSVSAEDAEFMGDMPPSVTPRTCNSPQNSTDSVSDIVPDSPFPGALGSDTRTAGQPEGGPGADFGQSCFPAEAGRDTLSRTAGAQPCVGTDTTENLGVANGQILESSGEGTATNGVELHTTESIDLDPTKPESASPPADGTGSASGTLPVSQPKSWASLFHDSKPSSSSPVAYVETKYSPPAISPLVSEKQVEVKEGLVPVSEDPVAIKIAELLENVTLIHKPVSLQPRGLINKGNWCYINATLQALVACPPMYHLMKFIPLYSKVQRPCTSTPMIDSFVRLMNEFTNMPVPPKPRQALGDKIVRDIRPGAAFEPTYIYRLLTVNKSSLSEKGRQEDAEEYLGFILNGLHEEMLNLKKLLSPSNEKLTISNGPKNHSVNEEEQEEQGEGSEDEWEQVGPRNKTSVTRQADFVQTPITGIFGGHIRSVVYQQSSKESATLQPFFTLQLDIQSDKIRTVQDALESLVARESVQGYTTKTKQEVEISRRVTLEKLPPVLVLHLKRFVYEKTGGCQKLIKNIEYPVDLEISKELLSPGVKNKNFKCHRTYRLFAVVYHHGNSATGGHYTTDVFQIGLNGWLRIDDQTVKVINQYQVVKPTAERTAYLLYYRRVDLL
An asterisk follows results filed as active. No stated cut-off is given here; in the data, active means inhibition above about 30%; inactive means the rest.

`O=C(c1ccco1)C1C2C(=O)N(c3cccc(C(F)(F)F)c3)C(=O)C2C2c3ccccc3C=CN12` (configuration not stated) gave USP7 inh -101.3, UCHL1 inh -77.0, USP8 inh -72.5 and USP10 inh -2.6.
`O=C(CNC1Cc2ccccc2C1)Nc1ccccc1N1CCOCC1` gave USP7 inh 1.4, UCHL1 inh 2.8, USP8 inh 46.1* and USP10 inh 1.9.
COc1ccc(-c2ccc(SCC(=O)Nc3ccc(F)cc3)nn2)cc1OC was read as USP7 inh 18.1, UCHL1 inh -0.4, USP8 inh 83.1* and USP10 inh 16.1.
`O=C(Cc1nnc(NC(=O)Nc2ccc3c(c2)OCO3)s1)NCc1ccccc1` gave USP7 inh 13.9, UCHL1 inh 1.2, USP8 inh 48.1* and USP10 inh 33.6*.
For COc1ccc(C2c3[nH]c4ccccc4c3C[C@@H]3C(=O)N(C4CCCCC4)CC(=O)N23)cc1OC (some centres not stated) the results were USP7 inh -3.1, UCHL1 inh -4.6, USP8 inh -60.9 and USP10 inh -5.6.
Screening COc1ccc2c(c1)c1nc(C)sc1n2CCN1CCOCC1 returned USP7 inh 0.0, UCHL1 inh 1.5, USP8 inh 42.7* and USP10 inh 0.4.
CCc1cc(C(=O)N2CCCCC2c2nnc(-c3cnccn3)o2)cs1 (configuration not stated) was read as USP7 inh -0.1, UCHL1 inh -0.7, USP8 inh -0.9 and USP10 inh 0.5.
`CN1CCN(Cc2cccnc2)C(=O)C12CCN(Cc1ccc[nH]1)CC2` gave USP7 inh -139.5, UCHL1 inh 0.0, USP8 inh 40.3* and USP10 inh -7.8.
Screening N#Cc1c2n(c(=O)n(Cc3ccc(Cl)cc3)c1=O)CCC2 returned USP7 inh -97.1, UCHL1 inh -10.4, USP8 inh 4.4 and USP10 inh -7.9.
Screening O=C(Nc1noc(-c2ccccc2)n1)c1ccc(Br)cc1 returned USP7 inh 8.4, UCHL1 inh 0.4, USP8 inh 38.4* and USP10 inh 18.0.
For CNC(=O)c1cc(-c2ccc3c(c2)OCO3)nc2ccccc12 the results were USP7 inh -0.9, UCHL1 inh -1.1, USP8 inh -6.9 and USP10 inh -1.1.
CCOc1ccc(-n2ccnc(SCC(=O)Nc3ccccc3F)c2=O)cc1 was read as USP7 inh 21.0, UCHL1 inh -3.1, USP8 inh 57.3* and USP10 inh 15.5.
Screening Cn1c(=O)c2c(nc(N3CCOCC3)n2CCSc2nnnn2-c2ccccc2)n(C)c1=O returned USP7 inh -4.3, UCHL1 inh -2.7, USP8 inh -16.2 and USP10 inh -1.1.
For COc1ccc([N+](=O)[O-])cc1NC(=O)COC(=O)c1ccc2[nH]c3c(c2c1)CCCC3 the results were USP7 inh 12.2, UCHL1 inh 11.2, USP8 inh 59.7* and USP10 inh 50.5*.
`COc1ccc2cc(-c3nc4cc(C)ccn4c3NCc3ccccc3)c(=O)[nH]c2c1` gave USP7 inh -23.3, UCHL1 inh -26.1, USP8 inh -194.5 and USP10 inh -7.4.
Screening Cc1ccc(NC(=O)Cn2c(=O)n(-c3ccc(CC(=O)NCc4ccco4)cc3)c(=O)c3sccc32)c(C)c1 returned USP7 inh 19.6, UCHL1 inh 3.6, USP8 inh 14.8 and USP10 inh 43.9*.
Screening O=C(NCc1cccc(Cl)c1)c1csc(C(=O)N2CCCC2)n1 returned USP7 inh -0.2, UCHL1 inh 1.5, USP8 inh 1.0 and USP10 inh 1.1.
`CCN1C(=O)Cc2cc(NS(=O)(=O)c3ccccc3F)ccc21` gave USP7 inh 4.2, UCHL1 inh 2.9, USP8 inh 14.1 and USP10 inh 3.0.
`CCCCCC(=O)C(CCCC)c1oc(=O)c(CCCC)c(O)c1CCCC` (configuration not stated) gave USP7 inh 13.9, UCHL1 inh 10.4, USP8 inh 19.6 and USP10 inh 39.1*.
For CCC(=O)Nc1nc2cc(NC(=O)Nc3ccc(C)cc3)ccc2s1 the results were USP7 inh 18.6, UCHL1 inh 0.4, USP8 inh 46.6* and USP10 inh 30.0*.
For COc1ccccc1CNC(=O)c1[nH]nc2c1CCc1ccccc1-2 the results were USP7 inh 9.2, UCHL1 inh 5.3, USP8 inh -4.5 and USP10 inh -0.5.
Screening Cn1c(=O)c2nc(SCC(=O)NC3CCCCC3)n(C)c2n(C)c1=O returned USP7 inh 0.0, UCHL1 inh 0.0, USP8 inh 4.5 and USP10 inh 3.1.
Cc1ccccc1NC(=O)C1CCN(S(C)(=O)=O)c2ccccc2O1 (configuration not stated) was read as USP7 inh 1.3, UCHL1 inh -1.3, USP8 inh -2.4 and USP10 inh -1.0.
Screening O=C(Cn1c(CN2CCCCC2)nc2sc3c(c2c1=O)CCCC3)N1CCc2ccccc21 returned USP7 inh -26.8, UCHL1 inh -15.5, USP8 inh -19.6 and USP10 inh -5.5.
Screening O=C(Cc1ccc(F)cc1)NCC(=O)N1CCC2(CC1)NCCc1[nH]cnc12 returned USP7 inh -0.3, UCHL1 inh 0.6, USP8 inh 21.8 and USP10 inh -1.4.
For NC(=O)c1nc(-c2ccc(OCc3ccccc3)cc2)nc2c1[nH]c(=O)n2-c1ccc2c(c1)OCO2 the results were USP7 inh 10.8, UCHL1 inh 0.2, USP8 inh 49.3* and USP10 inh 3.1.
Screening NC(=O)C[n+]1ccn2c(Nc3ccccc3)c(-c3ccccc3O)nc2c1 returned USP7 inh -90.5, UCHL1 inh 3.7, USP8 inh 72.5* and USP10 inh -1.5.
`COc1ccccc1CNC(=O)CCn1c(=O)c2ccccc2n(Cc2ccccc2C#N)c1=O` gave USP7 inh 4.9, UCHL1 inh 0.5, USP8 inh 1.7 and USP10 inh 3.8.
`Cc1cc(C(F)(F)F)n2nc(C3CCN(C(=O)c4cnn(C)c4C)C3)cc2n1` (configuration not stated) gave USP7 inh -4.7, UCHL1 inh 1.4, USP8 inh 91.9* and USP10 inh -3.1.
For O=C(CCCn1c(=O)c2ccccc2n(Cc2cc(=O)n3ccccc3n2)c1=O)NCc1ccco1 the results were USP7 inh -5.5, UCHL1 inh 0.3, USP8 inh -19.1 and USP10 inh -3.3.
For COc1ccc(OC)c(NC(=O)c2cc(F)ccc2-n2cnnn2)c1 the results were USP7 inh 8.6, UCHL1 inh 6.5, USP8 inh 6.3 and USP10 inh 2.5.
O=C(/C=C/c1ccc(Br)cc1)N1CCc2ccccc2C1 was read as USP7 inh 6.3, UCHL1 inh 0.0, USP8 inh 28.0 and USP10 inh 2.6.
For Cc1nc(Nc2ccc(Oc3ccccc3)cc2)cc(-c2ccncc2)n1 the results were USP7 inh 8.9, UCHL1 inh 9.3, USP8 inh -4.9 and USP10 inh 5.0.
For O=C(Cn1c(=O)n(CC(=O)NC2CCCC2)c(=O)c2ccccc21)Nc1cc(Cl)ccc1Cl the results were USP7 inh 8.5, UCHL1 inh 3.7, USP8 inh 31.6* and USP10 inh 19.2.

Screening data as filed in PubChem.
